Measurements: PubChem BioAssay (Tox21)
Inconclusive results are not listed. The source made the active and inactive calls. Calls come from the whole dose curve; as a rule, active = well fitted activation curve with a large enough effect in the signal ratio in the repeat runs (not every such curve was filed as active); inconclusive = weak or mixed curves; inactive = flat fitted curve, though single readings scatter; the % refers to the signal ratio.

Experiment: p53 small molecule agonists, cell-based qHTS assay (AID 1963582)
Details: HCT-116 p53RE-bla reporter, beta-lactamase FRET ratio, 16 h; series mostly up to 66 µM; activation: at the top concentration
Text: National Center for Advancing Translational Sciences [NCATS]
Division of Preclinical Innovation [DPI]
U.S. Environmental Protection Agency [EPA]
National Institutes of Environmental Health Sciences [NIEHS]
National Toxicology Program [NTP]
U.S. Food and Drug Administration [FDA]
p53, a tumor suppressor protein, is activated following cellular insult, including DNA damage and other cellular stresses. The activation of p53 regulates cell fate by inducing DNA repair, cell cycle arrest, apoptosis, or cellular senescence. The activation of p53, therefore, is a good indicator of DNA damage and other cellular stresses. […] The activation of the reporter gene under culture conditions can be detected by fluorescence intensity. This cell line was used to screen the Tox21 10K compound library in a 1536-well plate format and to identify agonists that activate the p53 signaling pathway.
Tox21 Assay Protocol Summary:
The p53RE-bla cells were dispensed at 4,000 cells/5 ul/well in 1536-well black wall/clear bottom plates using a Multidrop dispenser. After the assay plates were incubated at a 37 C/5% CO2 incubator for 5 hours, 23 nL of compounds dissolved in DMSO, positive controls or DMSO only was transferred to the assay plate by a pin tool. The plates were incubated at 37 C for 16 hours. After 1 uL of LiveBLAzerTM B/G FRET substrate was added using a Flying Reagent Dispenser, the plates were incubated at room temperature for 2 hours, and fluorescence intensity was measured by an Envision plate reader.
% is set by controls: 0 for no effect and ±100 for the full control effect.

| Compound | activation |
| --- | --- |
| CCCCCCC/C=C/C=O | -1.22% (inactive) |
| CCCCC(CC)C(=O)OC(C)C (stereo not given) | 0.197% (inactive) |
| CCC=O | 4.19% (inactive) |
| CC(C)NCCCC1(C(N)=O)c2ccccc2-c2ccccc21 | -2.72% [at 30.3 µM] (inactive) |
| CCOC(=O)C1=C(C)NC(C)=C(C(=O)OC)C1c1cccc(Cl)c1Cl (stereo not given) | 0.0479% [at 30.3 µM] (inactive) |
| O=C(O)c1cn(C2CC2)c2cc(Cl)c(F)cc2c1=O | -4.78% [at 30.3 µM] (inactive) |
| Nc1nc(-c2ccccc2)c(Br)c(=O)[nH]1 | 0.658% [at 30.3 µM] (inactive) |
| NS(=O)(=O)c1ccc(Cl)c(S(N)(=O)=O)c1 | 0.686% [at 30.3 µM] (inactive) |
| COCCOCCOCCOC | -2.28% (inactive) |
| O=C(OC1C[C@H]2CC[C@@H](C1)[N+]21CCCC1)C(O)(c1ccccc1)c1ccccc1 (stereo not given in full) | -3.07% [at 30.3 µM] (inactive) |
| CCOC(=O)CC(CC(=O)OCC)(OC(C)=O)C(=O)OCC | 0.977% (inactive) |
| Cc1cccc(C)c1NC(=O)c1cc(S(N)(=O)=O)c(Cl)cc1O | 0.0839% [at 30.3 µM] (inactive) |
| C=C(C)C(=O)OCCN(CC)CC | -3.12% (inactive) |
| CCN(CC)c1ccc(C(=C2C=CC(=[N+](CC)CC)C=C2)c2ccc(S(=O)(=O)O)cc2S(=O)(=O)[O-])cc1 | 0.887% (inactive) |
| CCN(CC)CCOc1ccccc1C(=O)CCc1ccccc1 | 0.0411% [at 30.3 µM] (inactive) |
| C=C(C)C1CCC(C)CC1O (stereo not given) | -4.05% (inactive) |
| N#CCC(=O)NN | -0.428% [at 30.3 µM] (inactive) |
| c1ccc(CN(CC2=NCCN2)c2ccccc2)cc1 | -0.0252% [at 30.3 µM] (inactive) |
| CC(=O)CC(c1ccc([N+](=O)[O-])cc1)c1c(O)c2ccccc2oc1=O (stereo not given) | -3.32% [at 30.3 µM] (inactive) |
| COc1ccc(OC)c(OC)c1 | -3.52% (inactive) |

| Compound | activation |
| --- | --- |
| O=c1cc(-c2ccccc2)oc2ccc3ccccc3c12 | -1.27% (inactive) |
| COC(=O)NN | 2.21% (inactive) |
| CC(C)(C)c1cc(CCC(=O)NCCCCCCNC(=O)CCc2cc(C(C)(C)C)c(O)c(C(C)(C)C)c2)cc(C(C)(C)C)c1O | -5.18% (inactive) |
| CCN(CC)CC(=O)Nc1c(C)cccc1C(=O)OC | 1.15% [at 30.3 µM] (inactive) |
| Cc1ccc(Cl)c(OCC(O)CNC(C)(C)C)c1 (stereo not given) | -0.207% [at 30.3 µM] (inactive) |
| CC(C)CCOC(=O)CC(C)C | 0.072% (inactive) |
| C=C1CC[C@H]2O[C@]2(C)CC[C@@H]2[C@@H]1CC2(C)C | -1.33% (inactive) |
| C=CC(=O)OCC[N+](C)(C)C | -2.74% (inactive) |
| Nc1nc2c(ncn2CCC(CO)CO)c(=O)[nH]1 | -2.2% [at 30.3 µM] (inactive) |
| Nc1cccc(S(=O)(=O)O)c1 | -4.19% (inactive) |
| Cc1cccc(C)c1NC(=O)c1ccccc1C(=O)O | -0.265% [at 30.3 µM] (inactive) |
| O=C(O)CCSCCC(=O)O | 1.57% (inactive) |
| Cc1c(C)c2c(c(C)c1O)CC[C@@](C)(CCC[C@H](C)CCC[C@H](C)CCCC(C)C)O2 | 0.818% (inactive) |
| O=C(Nc1cccc2c(=O)cc(-c3nn[nH]n3)oc12)c1ccc(OCCCCc2ccccc2)cc1 | -7.62% [at 30.3 µM] (inactive) |
| BrC(Br)C(Br)Br | -3.94% (inactive) |
| COc1c(N2C[C@@H]3CCCN[C@@H]3C2)c(F)cc2c(=O)c(C(=O)O)cn(C3CC3)c12 | 1.92% [at 30.3 µM] (inactive) |
| Cc1nc2n(c(=O)c1CCN1CCC(C(=O)c3ccc(F)cc3)CC1)CCS2 | -3.04% [at 30.3 µM] (inactive) |
| O=c1[nH]ncc2ccccc12 | 0.177% (inactive) |
| Cc1nccn1CC1CCc2c(c3ccccc3n2C)C1=O (stereo not given) | 0.14% [at 30.3 µM] (inactive) |
| C[C@@H]1C[C@H]2[C@@H]3CCC4=CC(=O)C=C[C@]4(C)[C@@]3(F)[C@@H](O)C[C@]2(C)[C@@]1(O)C(=O)CO | -6.42% (inactive) |
